Activity calls are given as the source filed them. How the calls were made is not given here.

This test deals with Pantothenate synthetase (Mycobacterium tuberculosis (strain ATCC 25618 / H37Rv)) (UniProt P9WIL5). Put plainly: Recombinant Mtb pantothenate synthetase (PanC) inhibitors, coupled enzyme, confirmatory (AID 375).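 Further: 0% = full reaction with vehicle and 100% = no enzyme background.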 The note with it: coupled enzyme assay; at 10 µM, active compounds read high.
Pantothenate synthetase (Mycobacterium tuberculosis (strain ATCC 25618 / H37Rv)), sequence (P9WIL5 whole entry, looked up): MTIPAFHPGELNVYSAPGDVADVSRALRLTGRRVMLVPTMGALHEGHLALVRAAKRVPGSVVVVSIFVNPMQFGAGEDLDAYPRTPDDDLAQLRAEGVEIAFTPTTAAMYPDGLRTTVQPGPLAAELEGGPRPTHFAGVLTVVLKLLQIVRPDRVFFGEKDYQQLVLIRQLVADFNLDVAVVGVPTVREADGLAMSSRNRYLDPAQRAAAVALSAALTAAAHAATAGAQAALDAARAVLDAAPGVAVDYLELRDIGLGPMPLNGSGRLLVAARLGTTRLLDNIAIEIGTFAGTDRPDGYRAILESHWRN
On to `O=C1c2ccccc2C(Nc2ccc(-c3nc4ccccc4[nH]3)cc2)N1Cc1ccco1` (stereo unspecified), for which the inhibition was 5% (inactive).

Consider `Cc1cccc(N2C(=O)CC(N(C(=O)c3ccco3)c3cccc(C)c3)C2=O)c1` (stereo unspecified), for which the inhibition was 0% (inactive).

Turning to `CCOC(=O)c1ccc(N2C(=O)CC(Sc3nnc(C)s3)C2=O)cc1` (stereo unspecified), the inhibition is 0% (inactive).

With `Nc1cc(-c2ccc(Br)cc2)nn1S(=O)(=O)c1ccccc1`, the inhibition is 2% (inactive).

Regarding `Cc1cccc(C)c1NC(=O)N1CCN(C2CCCCC2)CC1`, the inhibition was 0% (inactive).

Regarding `CCC(C)NC(=O)C1(C)CCC(=O)N1CCc1ccc(OC)c(OC)c1` (stereo unspecified), the inhibition is 0% (inactive).

With `Cc1ccc(C)c(S(=O)(=O)NCc2ccc(C(=O)N3CCN(C)CC3)cc2)c1`, the inhibition was 0% (inactive).

For the compound `Cc1cc(-c2ccccc2)c(C#N)c(N)n1`, the inhibition was 1% (inactive).

Regarding `Cn1c(=O)c2c(nc(NCc3ccccc3)n2CCCc2ccccc2)n(C)c1=O`, the inhibition was 0% (inactive).

As for `Cc1cc(NC(=O)CSc2ccc3nnc(-c4cccc(F)c4)n3n2)no1`, the inhibition was 0% (inactive).

`CO[C@@]1(NC(=O)CSCC#N)C(=O)N2C(C(=O)O)=C(CSc3nnnn3C)CS[C@@H]21`: the inhibition is 0% (inactive).

`CC(C(=O)NC(=O)NC1CCCCC1)N1CCN(c2ccccn2)CC1` (stereo unspecified): the inhibition is 0% (inactive).

In the case of `COC(=O)c1nc(N)sc1-c1ccccc1`, the inhibition is 0% (inactive).

For `CC(=O)Nc1cccc(NC(=O)CSc2nnnn2C)c1`, the inhibition is 0% (inactive).

Regarding `COc1ccc(-c2cc3nc4n(c(=O)c3s2)CCC4)cc1`, the inhibition was 8% (inactive).

For `O=C1CC(N2CCN(c3cccc(C(F)(F)F)c3)CC2)C(=O)N1c1ccccc1` (stereo unspecified), the inhibition is 0% (inactive).

By inhibition is commonly meant the percentage by which the read-out fell short of the control.

The values above are taken from PubChem BioAssay.
